# Measurements published in the supplement of paper PMC11172423.
# System: Falciformispora senegalensis CBS197.79
# Assay: growth relative to untreated control; higher = less inhibition, active = 20 or less
# Details: 100 µM
# Method in brief: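 For each test, a hyphal fragment suspension of M. mycetomatis MM55 or F. senegalensis CBS197.79 was prepared in colourless RPMI 1640 with L-glutamine and MOPS at 68–72% transmission at 660 nm. Exposure to compound at 100 or 25 µM ran for 7 days at 37 °C in 96-well plates, followed by viability reading with MTS (2 h, 490 nm) or resazurin (600 nm). Growth corresponds to metabolic activity relative to the untreated growth control after correction of both with a blank of medium and dye.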
row,Compound,growth
1,CCC1=C(c2ccc(C)cc2)S(=O)(=O)N=C1N1CCC(C(=O)NCCN2CCCCC2C)CC1 (stereo not given),88.6% (inactive)
2,CCOc1ccc(-c2nc(NC(=O)Cc3cccc(OC)c3)sc2C)cc1,80.5% (inactive)
3,O=C1NCN(c2ccccc2)C12CCN(CCCC(c1ccc(F)cc1)c1ccc(F)cc1)CC2,14.7% (active)
4,O=C(Nc1cccc(-c2n[nH]c3ccc(-c4n[nH]c(C5CCCN5)n4)cc23)c1)C1CC1 (stereo not given),95% (inactive)
5,CCSC1CCCCC1NCCn1c(=O)oc2cccnc21 (stereo not given),90.9% (inactive)
6,C[C@@H](c1nc(-c2ccc(C#N)cc2)cs1)[C@](O)(Cn1cncn1)c1ccc(F)cc1F,52.3% (inactive)
7,O=C(NC1CCNCC1)c1ccc(Nc2nccc(-c3ccc(Cl)cc3)n2)cc1,10% (active)
8,CCOc1cc([C@@H](CS(C)(=O)=O)N2C(=O)c3cccc(NC(C)=O)c3C2=O)ccc1OC,99.6% (inactive)
9,Cc1nc2ccccn2c1C1(O)C(=O)Nc2c(Cl)cc(Cl)cc21 (stereo not given),118% (inactive)
10,Cn1cnc2c(F)c(Nc3ccc(Br)cc3Cl)c(C(=O)NOCCO)cc21,103% (inactive)
